Screens (PubChem)
Rows were chosen to be rich in hits. Some 11% of all compounds tested hit in one or more screens of this group.
Tau FP inhib = qHTS for Inhibitors of Tau Fibril Formation, Fluorescence Polarization; Microtubule-associated protein tau (Homo sapiens), P10636; K18 P301L tau heparin fibrillization, Alexa594 FP, 6 h; Potency, µM (doses to about 57.7 µM), inactives show at the top dose activity, negative = inhibition, actives largely listed as inhibitors; 280,000 compounds, 0.39% hits; AID 1468, 2008; note: potency is the fitted concentration of half-maximal effect; nearly all actives have a fitted effect of over 55% in size
Target sequence (P10636 561-689 P618L limits assumed): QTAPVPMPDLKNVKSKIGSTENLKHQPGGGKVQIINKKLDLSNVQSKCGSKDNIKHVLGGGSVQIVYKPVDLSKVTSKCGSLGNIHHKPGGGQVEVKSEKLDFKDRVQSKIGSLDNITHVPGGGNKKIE
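Recombinant K18 P301L […], labeled with Alexa 594 at 0.24 uM over 15 uM unlabeled; heparin inducer 20 uM final; 37 C, 6 hr; FP endpoint.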
Tau fluor counter = Counterscreen qHTS for Inhibitors of Tau Fibril Formation, Fluorescence Polarization | tau K18 P301L Alexa594 fluorescence, heparin fibrillization | Potency, µM (top dose mostly 57.7 µM), without a hit: at the top dose activity change, negative = decrease | 280,000 compounds, 0.93% hits; note: potency is the fitted concentration of half-maximal effect; nearly all actives have a fitted effect of over 55% in size
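Human tau K18 P301L (15 uM unlabeled, 0.24 uM Alexa 594-labeled) in 100 mM sodium acetate pH 7 with 20 uM heparin, 6 hr at 37 C. ThT 30 uM added, 1 hr ambient; Alexa 594 FP and total fluorescence read at 555/632 nm.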
G9a inh = qHTS Assay for Inhibitors of Histone Lysine Methyltransferase G9a; Histone-lysine N-methyltransferase EHMT2 (Homo sapiens), Q96KQ7; G9a H3K9 monomethylation, AlphaScreen, 2 h; Potency, µM (titrated, usually from 102 µM), for the others: at the highest dose activity, negative = inhibition, hits mostly inhibitors; 350,000 compounds, 8.8% hits; AID 504332, 2011; note: potency is the fitted concentration of half-maximal effect; nearly all actives have a fitted effect of over 75% in size
Target sequence (Q96KQ7 913-1193 limits assumed): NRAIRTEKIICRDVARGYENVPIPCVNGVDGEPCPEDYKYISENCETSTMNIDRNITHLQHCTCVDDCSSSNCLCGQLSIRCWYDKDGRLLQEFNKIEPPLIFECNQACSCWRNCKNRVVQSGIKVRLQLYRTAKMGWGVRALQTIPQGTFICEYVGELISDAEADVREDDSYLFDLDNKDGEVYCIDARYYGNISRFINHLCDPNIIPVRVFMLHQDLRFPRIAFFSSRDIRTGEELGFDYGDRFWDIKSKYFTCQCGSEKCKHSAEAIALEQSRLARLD
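Readings reflect AlphaScreen signal from monomethyl-H3K9 antibody detection. HMT at 20 nM; substrate b-H3K9 500 nM; cofactor SAM 20 uM; 2 h RT reaction; compounds tested as titrations in qHTS with 15 min preincubation.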
Sfp PPTase inh = qHTS Assay for Inhibitors of Bacillus subtilis Sfp phosphopantetheinyl transferase (PPTase) | 4'-phosphopantetheinyl transferase ffp (Bacillus subtilis), Q9F4F7 | Biochemical Sfp PPTase activity, qHTS | Potency, µM, inactives show largest response in the series, negative = inhibition, most hits filed as inhibitors | 310,000 compounds, 3.5% hits;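 note: the enzyme is Sfp with the accession as filed and its product quenches rhodamine fluorescence; potency is the fitted concentration of half-maximal effect; 0% = enzyme reaction without inhibitor and -100% = no enzyme wells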
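After 15 min at room temperature with compound, 15 nM Sfp received 5 uM rhodamine-CoA plus 12.5 uM BHQ-2-ybbR (50 mM Hepes pH 7.6, 10 mM MgCl2). Rate came from the fluorescence difference over 30 min, ex 525/em 598 nm.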
FBPA coupling cs = qHTS Assay for Inhibitors of Fructose-1,6-bisphosphate Aldolase from Giardia Lamblia: Coupling assay counterscreen; 290,000 compounds, 0.67% hits; activity change, negative = inhibition, % at 58.2 µM, hits read low; coupling enzyme system counterscreen, AmpLite Red fluorescence; in the data active = activity change below about -30%
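Coupling enzymes only (glyceraldehyde-3-phosphate) + compound, at 57.5 uM final, 10 min RT; add substrate/coupling/AmpLite Red mix, 20 min RT; fluorescence ex 525/em 598 nm. Actives flag coupling-system interference.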
Tau fibril ThT = qHTS for Inhibitors of Tau Fibril Formation, Thioflavin T Binding; Microtubule-associated protein tau (Homo sapiens), P10636; recombinant tau K18 P301L (four-repeat tau fragment), heparin-induced fibrillization, ThT fluorescence; Potency, µM (highest dose often 57.4 µM), inactives show at the top dose activity, negative = inhibition, most hits filed as inhibitors; 270,000 compounds, 2.1% hits; AID 1460, 2008; note: potency is the fitted concentration of half-maximal effect; nearly all actives have a fitted effect of over 55% in size
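Aggregation was driven by heparin (20 uM final) acting on recombinant tau […] bearing P301L in 100 mM sodium acetate pH 7; fibrils were detected with Thioflavin T.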
Numbers without * were called inactive; ? = inconclusive; nt = not tested or not shown; [ ] = remark or other dose. Unless noted, calls come from the whole dose curve; as a rule, active = well fitted curve in the direction sought with a large enough effect; inconclusive = small, poorly fitted or top-dose-only effect, or another doubt; inactive = no such curve, though single readings can be large; an effect the other way counts as inactive or inconclusive. Unless noted, % is set by controls: 0 for no effect and ±100 for the full control effect.

SMILES | Tau FP inhib | Tau fluor counter | G9a inh | Sfp PPTase inh | FBPA coupling cs | Tau fibril ThT
CCC1CCCCN1Cc1nc(Cc2ccccc2Cl)no1 (centres undefined) | 3% | -21% | 99% | 10% | 1 | -11%
Cc1cccc(NC(=O)C(C)SCc2nc3sc4c(c3c(=O)[nH]2)CCCC4)n1 (centres undefined) | nt | nt | 56µM* | nt | nt | nt
COc1ccc(S(=O)(=O)N(CC(=O)N2CCC(C)CC2)c2ccc(C)cc2)cc1 | -4% | -12% | -37%[59 µM] | nt | nt | -7%
CCCCCn1c(-c2cccc(C)c2)nc2ccccc21 | -5% | -14% | 24%[59 µM] | nt | nt | -15%
CCOC(=O)CCNC(=O)N1CCN(S(=O)(=O)c2ccc3c(ccn3C)c2)CC1 | -7% | -3% | 9%[59 µM] | nt | nt | -5%
CN1/C(=N\O)c2cccc3cccc1c23 | -13% | -27% | 32µM* | -24% | -47* | ?
CCOc1ccc(-c2cc(OC(=O)c3ccc(OC)cc3)c3c(C)oc(C)c3c(=O)c2)cc1 | -19% | -27% | ? | nt | nt | ?
C(=C\c1ccccc1)/CSc1nnc(-c2cnccn2)n1Cc1ccco1 | 0% | -7% | 10µM* | 35µM* | 0 | -12%
COc1ccc(C(NC(=O)/C=C/c2ccco2)c2ccc(OC)c(OC)c2)cc1 (centres undefined) | 0% | 1% | 18µM* | 20µM* | 1 | 6%
Cc1c(C(=O)N(C)C)sc2c1c(=O)n(-c1ccc(F)cc1)c(=O)n2Cc1cc(=O)n2ccccc2n1 | -3% | -11% | 16%[59 µM] | nt | nt | -2%
CCCCn1cc(S(=O)(=O)c2cc(C)ccc2C)c(=O)c2cc(F)c(N3CCC(C)CC3)cc21 | -4% | -8% | 5%[59 µM] | nt | nt | -8%
Cc1cc(C(=O)Nc2sc3c(c2C#N)CCCC3)no1 | -2% | -9% | 7.1µM* | 20µM* | -1 | -20%
O=C(Nc1sc2c(c1C(=O)O)CCC2)c1ccc(F)cc1 | 6% | -13% | 40µM* | -6% | 1 | ?
CN(C)c1ccc(N=Nc2nc3ccccc3n2C)cc1 | ? | 13µM*[quencher] | ? | -17% | -3 | 0.5µM*
O=C(Oc1cc(Cl)ccc1Cl)c1ccc(N2CCOCC2)c([N+](=O)[O-])c1 | -8% | ? | ? | -3% | -1 | 16µM*
CCCCC(=O)NC(c1ccccc1Cl)c1ccc2cccnc2c1O (centres undefined) | nt | nt | nt | 7% | 5 | nt
CCOC(=O)c1cc2c(ccn2C)n1CC(=O)Nc1ccc(F)cc1 | ? | ? | nt | -27% | -22 | 28µM*
O=C(CN1C(=O)COc2ccccc21)N1CCOCC1 | nt | nt | nt | 5% | nt | nt
CCCCCOC(=O)CSc1ncnc2c1sc1nc(N3CCOCC3)c3c(c12)CCCC3 | -10% | -14% | 3%[59 µM] | nt | nt | -13%
CCc1nc2ccccc2c(C(=O)Nc2cccc(C)c2)c1C | nt | nt | nt | 13% | -2 | nt
CN(C)c1ccc(C(=O)Nc2cccc(-c3nc4cccnc4s3)c2)cc1 | ? | -10% | -41%[59 µM] | nt | nt | 3%
COc1ccc(C(=O)C2CCCN(C(=O)CSC)C2)cc1OC (centres undefined) | nt | nt | 71µM* | 7% | 1 | nt
Cc1ccc(-n2nc3ccc(NC(=O)c4ccc5c(c4)OCO5)cc3n2)cc1 | 3% | -15% | 71µM* | 3% | -3 | ?
Cc1cccc(N=Nc2c(N)n[nH]c2-c2ccc(Cl)cc2)c1 | ? | 8.9µM*[quencher] | 22%[0.501 µM] | 11% | 1 | ?
